Hit rate of the full screen: of about 5,500 compounds, about 2,000 (36%) were called active. Inconclusive results (about 18%) are left out. Cut-off read from the data, not from the text of the source: active = normalized growth mostly below about 0.91 (no sharp cut-off); inconclusive = no clear call, values can overlap the other calls; inactive = mostly above about 0.92. The list shows a part of the results.
Test: chemical genetic growth profiling, strain panel (AID 1159580);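 note: tested at 20 µM; growth read once vehicle control cultures reached saturation at 30 °C; 1 = growth at the plate median or of vehicle wells; lower values mean less growth of the strain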
Conditions: S. cerevisiae deletion strains, growth OD

Measured: normalized growth

O=C(OC1CCN(CCCl)CC1)C(c1ccccc1)c1ccccc1
inactive: locus YAL040C, strain CLN3, hits give low values 0.993 | locus YCL061C, strain MRC1 (second series), hits give low values 0.988 | locus YDR150W, strain NUM1, hits give low values 0.986 | locus YDR363W, strain ESC2, hits give low values 0.986 | locus YER002W, strain NOP16, hits give low values 1 | locus YGR078C, strain PAC10, hits give low values 0.994 | locus YJR075W, strain HOC1, hits give low values 0.995 | locus YNL128W, strain TEP1, hits give low values 0.997 | locus YNL153C, strain GIM3, hits give low values 0.969 | locus YNL175C, strain NOP13, hits give low values 1.01 | locus YNL197C, strain WHI3, hits give low values 1.03 | locus YNL224C, strain SQS1, hits give low values 0.99 | locus YOR083W, strain WHI5 (second series), hits give low values 0.996 | locus YPL241C, strain CIN2, hits give low values 0.99

From PubChem BioAssay AID1159580 (chemical genetic matrix, 2015)
